Screening data as filed in PubChem.
This is a sample that favours compounds with a hit; in the whole collection about 2.3% have one here.
Rango dissoc inh = prevents RanGTP from dissociating the Rango-importin beta complex; Biochemical FRET Rango-importin beta, RanGTP-induced dissociation; Potency, µM (top dose mostly 46.1 µM), without a hit: at the highest dose activity change, negative = inhibition; hit rate 0.071% among 340,000; O95149+P62826; calls by dose curve; further: % of control where 0% means no effect; nearly all actives have a fitted effect of over 45% in size
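Compounds preincubate 5 min with complex of recombinant Rango and importin beta in PBS with 1 mM DTT. Ran (0.6 uM) loaded with 2 mM GTP plus 0.2 uM RCC1 starts dissociation; FRET is recorded 45 min later.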
Rango complex inh = Rango-importin beta binding inhibition; Q14974; Rango CFP/YFP FRET sensor + importin beta, 45 min; Potency, µM (doses to about 92.2 µM), for inactives: top-dose inhibition of complex formation; hit rate 0.031% among 340,000; AID 540263; calls by dose curve;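 further: 0% = DMSO wells and 100% = buffer wells lacking importin beta; nearly all actives have a fitted effect of over 15% in size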
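FRET biosensor Rango (snurportin 1 IBB between N-terminal EYFP and C-terminal Cerulean), 50 nM in PBS/1 mM DTT/0.02% Tween-20/0.1% BSA, preincubated 5 min RT with compound; 0.125 microM importin beta added, 45 min RT, CFP/YFP FRET ratio read.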
Nrf2 block = blocks Nrf2 signaling. A549 ARE-Fluc reporter, luciferase luminescence, 18-24 h. AID 504444. Potency, µM (highest dose often 46 µM), without a hit: at the highest dose activity change, negative = inhibition, usual class: inhibitors. hit rate 2.1% among 360,000; further: on the % scale 0 is the no-effect control and ±100 the full control effect; nearly all actives have a fitted effect of over 60% in size
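Nrf2 function is reported as luminescence of an ARE-controlled luciferase in A549 cells. Compounds were tested at several concentrations, and a CellTiter-Fluor read on the same wells flagged cytotoxicity.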
A549 tox-1 = A549 cytotoxicity, counter-screen for Nrf2 inhibitors; Potency, µM (highest dose often 46 µM), without a hit: at the highest dose activity change, negative = cytotoxicity, hits mostly inhibitors; A549 ARE-Fluc cells, CellTiter-Fluor viability, 18-24 h; hit rate 0.16% among 390,000; further: on the % scale 0 is the no-effect control and ±100 the full control effect
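Cytotoxicity counterscreen: CellTiter-Fluor fluorescence was measured in A549 ARE_Fluc cells after 18-24 h of compound exposure in a concentration series. The subsequent BugLite luminescent read reports ARE-luciferase activity.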
Nrf2 activator = Nrf2 pathway activation. AREc32 ARE-luciferase reporter (MCF7-derived line), luminescence, 24 h. Potency, µM (highest dose often 46.1 µM), inactives show at the top dose activation, hits mostly activators. hit rate 0.31% among 410,000. AID 624171; further: % of control where 0% means no effect; nearly all actives have a fitted effect of over 65% in size
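ARE activation measured as luciferase luminescence (Steady-Glo, 30 min RT) in AREc32_Fluc cells after 24 hr compound exposure at 37 deg C, 5% CO2; cells seeded overnight at 1000/well in OPTI-MEM, 5% FBS.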
FLuc enzyme inh = blocks purified firefly luciferase in Nrf2 counterscreen; shares compounds with Nrf2 block; purified firefly luciferase, luminescence inhibition; Potency, µM (highest dose often 57.5 µM), inactives show at the highest dose activity change, negative = inhibition, usual class: inhibitors; hit rate 4% among 1,400; further: on the % scale 0 is the no-effect control and ±100 the full control effect; nearly all actives have a fitted effect of over 65% in size
Target sequence (P08659 whole entry, looked up): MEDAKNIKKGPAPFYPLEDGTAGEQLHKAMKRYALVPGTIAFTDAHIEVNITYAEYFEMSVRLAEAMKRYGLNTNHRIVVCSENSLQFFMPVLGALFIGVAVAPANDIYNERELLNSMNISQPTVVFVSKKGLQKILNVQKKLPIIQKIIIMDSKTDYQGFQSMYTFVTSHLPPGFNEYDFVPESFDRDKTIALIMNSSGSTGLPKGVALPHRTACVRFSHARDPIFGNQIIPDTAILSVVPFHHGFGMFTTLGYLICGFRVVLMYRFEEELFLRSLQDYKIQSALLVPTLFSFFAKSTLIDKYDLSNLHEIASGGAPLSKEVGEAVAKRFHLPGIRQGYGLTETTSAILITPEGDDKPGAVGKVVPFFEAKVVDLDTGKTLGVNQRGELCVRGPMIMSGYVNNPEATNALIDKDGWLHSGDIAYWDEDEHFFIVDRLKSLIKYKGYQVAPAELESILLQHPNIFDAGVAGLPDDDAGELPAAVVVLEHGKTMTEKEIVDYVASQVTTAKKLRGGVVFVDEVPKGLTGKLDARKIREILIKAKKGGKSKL
A549 tox-2 = counter-screen for Nrf2 inhibitors: cytotoxicity in A549 ARE cells; shares compounds with Nrf2 block; hit rate 2% among 1,400; Potency, µM (top dose mostly 46.1 µM), inactives show at the highest dose activity change, negative = cytotoxicity, actives largely listed as inhibitors; A549 ARE-Fluc cells, cytotoxicity counterscreen; AID 720523;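 further: cells exposed to compounds for 18 to 24 hours; on the % scale 0 is the no-effect control and ±100 the full control effect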
ARE-Fluc inh = confirmation of Nrf2 inhibitors in A549 ARE reporter cells. A549 ARE-firefly luciferase reporter, luminescence. hit rate 74% among 1,400. Potency, µM (highest dose often 46.1 µM), for inactives: top-dose activity change, negative = inhibition, hits mostly inhibitors. shares compounds with Nrf2 block; further: on the % scale 0 is the no-effect control and ±100 the full control effect; nearly all actives have a fitted effect of over 65% in size
Active calls of the source: *; ? = inconclusive; / = no result shown. Unless noted, the call rests on the fitted dose curve; in most records, active means well fitted curve in the direction sought with a large enough effect; inconclusive means small, poorly fitted or top-dose-only effect, or another doubt; inactive means no such curve, though single readings can be large; an effect the other way counts as inactive or inconclusive. Potency means the concentration at half of the fitted maximal effect.

SMILES	Rango dissoc inh	Rango complex inh	Nrf2 block	A549 tox-1	Nrf2 activator	FLuc enzyme inh	A549 tox-2	ARE-Fluc inh
Cc1ccc(S(=O)(=O)c2cccc(S(=O)(=O)N3CCCC3)c2)cc1S(=O)(=O)N1CCCC1	1%	3%	8.2µM*	-26%	0%	0%	-11%	21µM*
O=C1N(c2ccccc2)C[C@@H]2C[C@@H](c3cc4ccccc4o3)N3CCC[C@@]123	7%	0%	1.2µM*	?	0%	-3%	-28%	2.6µM*
CCOC(=O)c1ccc(NC(=O)Cn2ncc(Cl)c(Cl)c2=O)cc1	1%	-3%	?	1%	?	/	/	/
CC(C)CC[n+]1ccccc1/C=C/c1ccc(N(C)C)cc1	?	?	7.3µM*	?	3%	2%	?	5.8µM*
CCOC(=O)N1CCN(C(=O)c2oc3ccc(S(=O)(=O)N4CC(C)CC(C)C4)cc3c2C)CC1 (centres undefined)	-4%	-5%	?	-10%	0%	/	/	/
COc1ccc(-n2c(-c3ccc(Br)cc3)c[n+]3c2CCC3)cc1	-6%	-1%	4.6µM*	-13%	-1%	1%	-1%	-36%
CCn1ncc(/C=C/C(=O)Nc2c(C)nn(Cc3ccc(Cl)cc3Cl)c2C)c1C	8%	-4%	5.8µM*	?	8%	-10%	-23%	/
O=C(NC(=S)NNC(=O)c1cnccn1)c1ccc(Cl)cc1	12%	1%	5.8µM*	-26%	0%	-11%	-14%	5.8µM*
COc1ccc(CCCc2nnc(SCC(=O)NN)o2)cc1	12%	0%	0%	-1%	-1%	/	/	/
COc1cc(C(=O)Nc2ccc(S(=O)(=O)Nc3nccc(C)n3)cc2)c([N+](=O)[O-])cc1OC	9%	-1%	6%	-4%	0%	/	/	/
CCC(NC(=O)c1cc(COc2ccc(C)nc2)on1)c1ccc(C)cc1 (centres undefined)	2%	2%	8.2µM*	-22%	0%	0%	5%	?
CN1CCN(C(CNC(=O)c2c(F)cccc2F)c2ccc3c(c2)OCO3)CC1 (centres undefined)	/	/	/	2%	0%	/	/	/
COc1cc(C2CC(=O)c3c([nH]c(C(=O)OCc4ccc(C)cc4)c3C)C2)cc(OC)c1OC (centres undefined)	/	/	2.3µM*	-9%	4%	0%	-3%	4.6µM*
CCc1nnc2c(NCCc3ccccc3)nc3ccccc3n12	-4%	12%	-16%	-2%	0%	/	/	/
CC(C)c1ccc(-c2nnn(CCC(=O)O)n2)cc1	4%	-2%	0.33µM*	-2%	-1%	11µM*	-3%	0.82µM*
CCOC(=O)c1c(NC(=O)c2ccc(Br)cc2)sc2c1CCCC2	/	/	/	11%	0%	/	/	/
CC(C)COC(=O)N(C)C[C@H]1OCc2cn(nn2)CCCC(=O)N([C@H](C)CO)C[C@@H]1C	/	/	/	/	0%	/	/	/
Cc1ccc(SCc2cc(=O)[nH]c(/N=C(\N)Nc3ccccc3Sc3ccccc3)n2)cc1	-7%	0%	-15%	1%	0%	/	/	/
COC(=O)c1c(C(=O)OC)c(-c2ccc(C)cc2)n2c1CCC2	-2%	5%	/	-11%	0%	/	/	/
COc1ccc(S(=O)(=O)n2nc(OC(=O)c3ccc(C)cc3)cc2N)cc1	8%	5%	0.58µM*	-14%	-2%	-23%	5%	/
S=C(NN=Cc1ccccn1)N(Cc1ccccn1)Cc1ccccn1	32%	0%	?	-25%	9%	?	?	2.3µM*
O=C(Nc1nnc(-c2ccccc2SCc2ccccc2)s1)Nc1ccccc1F	-3%	0%	17%	-2%	5%	/	/	/
Cc1ccc(S(=O)(=O)N2CCCCC2)cc1NC(=O)Cc1cccs1	17%	0%	12%	1%	0%	/	/	/
O=C(Nc1ccc(C(=O)N2CCOCC2)cc1)c1cccc(Br)c1	1%	-1%	-8%	-17%	4%	/	/	/
COC(C(=O)C(O)C(C)O)C1Cc2cc3cc(OC4CC(OC5CC(O)C(O)C(C)O5)C(O)C(C)O4)c(C)c(O)c3c(O)c2C(=O)C1OC1CC(OC2CC(OC3CC(O)C(OC)C(C)O3)C(O)C(C)O2)C(O)C(C)O1 (centres undefined)	?	?	0.12µM*	?	-2%	-4%	-21%	0.37µM*
CCCC(=O)NC(c1cccs1)c1cc(Cl)c2cccnc2c1O (centres undefined)	4%	?	5.2µM*	-17%	-2%	1%	-20%	7.3µM*
CCOC(=O)c1ccc(N2C(=O)c3n[nH]c(-c4cccs4)c3C2c2ccc(OCC)cc2)cc1 (centres undefined)	/	/	?	-24%	-3%	/	/	/
CCCCCC(=O)Nc1nc(C)c(-c2csc(Nc3cc(Cl)ccc3OC)n2)s1	-19%	1%	5%	2%	7%	/	/	/
COc1ccc(C(=O)N/N=C(\c2ccccc2)c2ccccn2)cc1	5%	?	8.2µM*	?	18%	2%	0%	?
